JMJD2A Tudor inh = qHTS Assay for Inhibitors of JMJD2A-Tudor Domain. AlphaScreen JMJD2A-Tudor / H3K4me3 peptide binding. Potency, µM (titrated, usually from 114 µM), without a hit: top-dose activity change, negative = inhibition, usual class: inhibitors. 390,000 tested, 4.4% active. AID 504339, 2011; further: on the % scale 0 is the no-effect control and ±100 the full control effect; nearly all actives have a fitted effect of over 50% in size
G9a block = qHTS Assay for Inhibitors of Histone Lysine Methyltransferase G9a; G9a H3K9 monomethylation, AlphaScreen, 2 h; Potency, µM (titrated, usually from 102 µM), for the others: at the top dose activity, negative = inhibition, usual class: inhibitors; 350,000 tested, 8.8% active; AID 504332, 2011; further: on the % scale 0 is the no-effect control and ±100 the full control effect; nearly all actives have a fitted effect of over 75% in size
Target sequence (Q96KQ7 913-1193 limits assumed): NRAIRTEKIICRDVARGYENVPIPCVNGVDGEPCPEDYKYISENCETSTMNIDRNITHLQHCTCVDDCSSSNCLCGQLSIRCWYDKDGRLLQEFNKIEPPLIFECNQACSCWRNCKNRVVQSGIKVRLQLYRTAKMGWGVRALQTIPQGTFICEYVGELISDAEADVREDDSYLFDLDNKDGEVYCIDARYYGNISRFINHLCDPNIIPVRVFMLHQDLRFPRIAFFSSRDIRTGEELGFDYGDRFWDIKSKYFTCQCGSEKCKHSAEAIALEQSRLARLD
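Using a bead-based AlphaScreen, monomethylated H3K9 product from 2 h room-temperature reactions (G9a 20 nM, peptide 500 nM, SAM 20 uM) was detected with 0.5 ug/mL rabbit anti-H3K9me1 antibody.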
BAZ2B inh = qHTS Assay for Inhibitors of BAZ2B; AlphaScreen BAZ2B-H3K14Ac peptide displacement; Potency, µM (titrated, usually from 114 µM), for inactives: at the top dose activity change, negative = inhibition, most hits filed as inhibitors; 360,000 tested, 4.4% active; AID 504333, 2011; further: on the % scale 0 is the no-effect control and ±100 the full control effect; nearly all actives have a fitted effect of over 60% in size
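Protein-peptide AlphaScreen: BAZ2B 50 nM, b-H3K14Ac 50 nM, 1x PBS pH 7.4 + 0.01% Tween-20. Preincubation 30 min RT; cpd 30 min RT (top 110 uM); beads 20 min RT, light-protected.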
GLS inh = qHTS for Inhibitors of Glutaminase (GLS). Glutaminase kidney isoform, mitochondrial (Homo sapiens), O94925. GLS enzymatic activity, qHTS titration. Potency, µM (doses to about 45.5 µM), for inactives: at the highest dose activity change, negative = inhibition, usual class: inhibitors. 410,000 tested, 0.21% active. AID 624170, 2012; further: on the % scale 0 is the no-effect control and ±100 the full control effect
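Assay buffer: 45 mM KH2PO4 pH 8.2, 0.02% Tween-20. hKGA acts on L-glutamine (1 mM solution added); product glutamate is reported by an oxidase/peroxidase Amplex Red coupling, with fluorescence taken at baseline and 30 min.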
HP1b binding inh = HTS for Inhibitors of HP1-beta Chromodomain Interactions with Methylated Histone Tails | Chromobox protein homolog 1 (Homo sapiens), P83916 | AlphaScreen HP1-beta / biotin-H3K9me3 peptide binding | Potency, µM (top dose mostly 114 µM), without a hit: at the highest dose activity change, negative = inhibition, actives largely listed as inhibitors | 390,000 tested, 0.56% active | AID 540317, 2011; further: nearly all actives have a fitted effect of over 70% in size
Target sequence (P83916 whole entry, looked up): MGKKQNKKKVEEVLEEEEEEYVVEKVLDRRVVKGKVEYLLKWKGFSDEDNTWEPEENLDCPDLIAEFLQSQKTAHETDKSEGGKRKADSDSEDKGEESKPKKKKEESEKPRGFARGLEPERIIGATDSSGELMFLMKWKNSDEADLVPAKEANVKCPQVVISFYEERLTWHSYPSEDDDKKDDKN
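AlphaScreen: HP1-beta (50 nM) preformed 30 min with biotin-H3(1-18)K9me3 peptide (50 nM) in PBS pH 7.4, 0.01% Tween-20. Compound added for 30 min at RT, then streptavidin donor/nickel chelate acceptor beads (10 ug/mL) for 30 min.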
Starred values were filed as active, the others as inactive; ? = inconclusive; nt = not tested or not shown; ! = not confirmed by another sample; [ ] = another dose, or the depositor's remark. Most compounds without a hit are left out; they make up all but 10% or so of the library. The call rests on the fitted dose curve; in most records, active means well fitted curve in the direction sought with a large enough effect; inconclusive means small, poorly fitted or top-dose-only effect, or another doubt; inactive means no such curve, though single readings can be large; an effect the other way counts as inactive or inconclusive. Potency means the concentration at half of the fitted maximal effect.

SMILES	JMJD2A Tudor inh	G9a block	BAZ2B inh	GLS inh	HP1b binding inh
Cc1cc(C(=O)NCc2cccnc2)no1	9%	-42%[59 µM]	7%	-8%	23%
CN(C)C(=O)CSc1nnc([C@H](Cc2ccccc2)NC(=O)OC(C)(C)C)o1	-6%	40µM*	0%	2%	-9%
Cc1ncc([N+](=O)[O-])n1S(=O)(=O)c1cc(Br)ccc1Br	-7%	?	?	0%	46%
CCOc1ccc(C(=O)NCC(C)C)cc1	6%[57.1 µM]	0.89µM*	8%	2%	17%
CC(CCc1ccccc1)NCc1cccc2ccccc12 (centres undefined)	25µM*	?	11%[0.457 µM]	9%	-27%
COc1ccc(C)cc1NC(=O)C1COc2ccccc2C1 (centres undefined)	8.9µM*	-5%[59 µM]	5%	-10%	25%[57 µM]
Cc1cccc(NC(=O)C(Cc2ccccc2)n2cccc2)c1 (centres undefined)	3%	nt	?	-11%	5%
Cc1cc(NC(=O)CSc2ccc3nnc(-c4cccnc4)n3n2)no1	-19%	?	-1%	-16%	39%
COc1ccc(/C=C2/C(=O)N(c3cccc(F)c3)N=C2C)c(OC)c1	-23%	19%[0.501 µM]	?	1%	-7%
CNC(C)C#Cc1ccc2sc3cccc(OC)c3c(=O)c2c1 (centres undefined)	-22%	71µM*	-7%	0%	27%
COc1ccc(/C=N\NC(=O)c2ccc([N+](=O)[O-])cc2)cc1COc1c(F)c(F)cc(F)c1F	-24%	63µM*	-2%	0%	2%
COc1ccc(CNC(=O)COC(=O)CN2C(=O)NC3(CCCC3)C2=O)cc1	-3%	2%[2.33 µM]	5%	-2%	33%
O=C(O)c1cccnc1SC1CC(=O)N(c2cccc(C(F)(F)F)c2)C1=O (centres undefined)	-21%	35µM*	8%	13%	42%
O=S1(=O)N=C(N(CCO)/N=C/c2ccncc2)c2ccccc21	-19%	?	-30%	26%	-7%
CSc1nc2ccc(NC(=O)c3ccccn3)cc2s1	28µM*	?	2%	-14%	17%
CN(C)CCCNC(=O)c1cc(C(=O)c2ccccc2)c[nH]1	-11%	0%[2.33 µM]	0%	4%	20%
COc1ccccc1NC(=O)C1=C(C)Nc2nc(CCCO)nn2C1c1cccnc1 (centres undefined)	3%	50µM*	-5%	21%	27%
O=S(=O)(NC1CCCCCCC1)c1ccccc1F	3%	-6%[59 µM]	9%	-1%	46%
O=C(CCC(=O)N(CC(=O)NC1CCCCC1)Cc1ccco1)Nc1nccs1	5%	?	-22%	-4%	17%
c1ccc2[nH]c(C3CC3)nc2c1	-15%	0%[59 µM]	-19%	0%	-11%
O=C(NNC1=NCCCCC1)c1ccccc1	3.2µM*	-51%	-8%	24%	-22%
Cc1cc(N2CCCCC2)nc(SCc2ccc(C#N)cc2)n1	24%	7%[59 µM]	14%	1%	78%
O=C(c1ccccc1)c1ccccc1C(=O)c1ccccc1	3%	14%[0.501 µM]	9%	6%	24%
COc1ccc2nc(NC(=O)c3cc(=O)c4ccccc4o3)sc2c1	-34%	-32%[59 µM]	0%	-10%	58%
CCCC(c1nnnn1CCOC)N1CCN(c2nc3ccccc3s2)CC1 (centres undefined)	13µM*	-19%	-1%	?	-19%
CCO[C@H]1OC(C(=O)NCc2ccccc2)=C[C@@H](c2ccc3c(c2)OCO3)[C@@H]1CCCO	-12%	9%[59 µM]	-15%	3%	19%
O=C(COc1ccccc1Cl)NC(=S)Nc1ccccc1N1CCCC1	?	40µM*	20µM*	35%	5%
CCCCCC(O)(CCN1CCCCC1)c1ccc(OCC)cc1 (centres undefined)	40µM*	15%[59 µM]	-16%	-11%	9%
Cc1ccc(CN2CCCN(C)CC2)c(C)c1	3.2µM*	3.5µM*	56µM*	-9%	?
